Consider 13 molecules from PubChem BioAssay (Tox21).

A short description of experiment [1]: qHTS assay to identify aromatase inhibitors - cell viability counter screen (AID 743084).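 Further: cells stimulated with testosterone during compound exposure; nearly all actives have a fitted effect of over 55% in size.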 Further: potency means the concentration at half of the fitted maximal effect.
Experiment [2] in a line: qHTS assay to identify small molecule that activate the aryl hydrocarbon receptor (AhR) signaling pathway - cell viability counter screen (AID 743086). Further: nearly all actives have a fitted effect of over 45% in size. Further: potency means the concentration at half of the fitted maximal effect. Put shortly: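 Cytotoxicity counter screen: CellTiter-Fluor signal (30 min, 37 C) in 4000 HepG2 cells/well carrying the DRE-luciferase reporter, following 24 h compound exposure at 37 C.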
In experiment [3] the target is Peroxisome proliferator-activated receptor gamma (Homo sapiens) (UniProt P37231). In words: qHTS assay to identify small molecule agonists of the peroxisome proliferator-activated receptor gamma (PPARg) signaling pathway (AID 743094; active means well fitted activation curve with a large enough effect in the signal ratio in the repeat runs, not every such curve was filed as active; the % refers to the signal ratio). Put shortly:
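Agonism was assessed in a beta-lactamase reporter system, HEK293H cells with a stably integrated UAS-bla construct under PPARg control; the 17 h treatment at 37C preceded a 1 h room-temperature FRET substrate read.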

Experiment [4] shares this target. Description: qHTS assay to identify small molecule antagonists of the peroxisome proliferator-activated receptor gamma (PPARg) signaling pathway (AID 743191; calls by dose curve; further: nearly all actives have a fitted effect of over 30% in size; further: potency means the concentration at half of the fitted maximal effect). Put shortly: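 Beta-lactamase reporter under UAS control in HEK293H PPARg-bla cells; compound treatment 17 h at 37C. Read-out: fluorescence intensity after 1 h room-temperature incubation with LiveBLAzer B/G FRET substrate.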
On the technique in general: In qHTS, concentration-response curves come from the screen itself.

Experiment [5] is described as follows: qHTS assay to identify small molecule antagonists of the peroxisome proliferator-activated receptor gamma (PPARg) signaling pathway - cell viability counter screen (AID 743194). Further: nearly all actives have a fitted effect of over 55% in size. Summed up: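 Viability was measured as CellTiter-Glo luminescence in GeneBLAzer PPARg UAS-bla HEK293H cells. These cells had been exposed 17 h at 37 C to compounds together with rosiglitazone at 50 nM final, with the beta-lactamase readout taken in the same wells.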

A short description of experiment [6]: qHTS assay for small molecule agonists of the antioxidant response element (ARE) signaling pathway (AID 743202; active means well fitted activation curve with a large enough effect in the signal ratio in the repeat runs, not every such curve was filed as active; the % refers to the signal ratio; further: potency means the concentration at half of the fitted maximal effect). Summed up: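 Beta-lactamase reporter activity, read as fluorescence intensity, reflects ARE/Nrf2 pathway induction in HepG2 cells after 16 h compound exposure at 37 C; substrate loading was 2 h at room temperature.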
Experiment [7] can be described thus: qHTS assay for small molecule agonists of the antioxidant response element (ARE) signaling pathway - cell viability counter screen (AID 743203; calls by dose curve; further: nearly all actives have a fitted effect of over 55% in size; further: potency means the concentration at half of the fitted maximal effect). Summed up: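 ATP content via CellTiter-Glo luminescence served as the viability measure. Cells: ARE-bla HepG2, 2,000 per well. Exposure: 16 hrs, 37C/5% CO2.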
Experiment [8] can be described thus: qHTS assay for small molecule activators of the heat shock response signaling pathway (AID 743210; active means well fitted activation curve with a large enough effect in the signal ratio in the repeat runs, with a control signal flat, not every such curve was filed as active; the % refers to the signal ratio;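 further: HeLa cells with beta-lactamase reporter driven by heat shock elements; series mostly up to about 63 µM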). Put shortly: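 Fluorescence from a cleaved B/G FRET substrate (2.5 h, room temp) reports HSE-driven beta-lactamase in HeLa cells treated 5 h at 37 C with DMSO-dissolved compounds.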
The nature of experiment [9]: qHTS assay to identify small molecule agonists of the peroxisome proliferator-activated receptor delta (PPARd) signaling pathway - cell viability counter screen (AID 743211). Further: nearly all actives have a fitted effect of over 55% in size. Further: potency means the concentration at half of the fitted maximal effect. Put shortly: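 Luminescent ATP viability assay (CellTiter-Glo, 30 min RT) in UAS-bla HEK293H cells carrying the PPAR delta reporter construct, 3000 cells/well, after a 17 h compound treatment at 37 C.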

Experiment [10] deals with Peroxisome proliferator-activated receptor delta (Homo sapiens) (UniProt Q03181). In words: qHTS assay to identify small molecule agonists of the peroxisome proliferator-activated receptor delta (PPARd) signaling pathway (AID 743212; calls by dose curve). Summed up:
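Steps: seed PPARd-bla HEK293H cells; incubate 5 h, 37 C, 5% CO2; add compounds in DMSO; incubate, 37 C; add LiveBLAzer B/G FRET substrate; hold 2 h at room temperature; measure fluorescence.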

Experiment [11] is described as follows: qHTS assay to identify small molecule antagonists of the peroxisome proliferator-activated receptor delta (PPARd) signaling pathway - cell viability counter screen (AID 743213). Further: nearly all actives have a fitted effect of over 50% in size. Further: potency means the concentration at half of the fitted maximal effect. Summed up: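 Luminescence from CellTiter-Glo, added after the bla read and incubated 30 min at room temperature, gives viability of HEK293H PPARd-bla cells exposed to compounds for 17 h at 37 C with 300 nM L165041.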

Experiment [12] deals with Peroxisome proliferator-activated receptor delta (Homo sapiens) (UniProt Q03181). Description: qHTS assay to identify small molecule antagonists of the peroxisome proliferator-activated receptor delta (PPARd) signaling pathway (AID 743215; active means well fitted inhibition curve with a large enough effect in the signal ratio in the repeat runs, not every such curve was filed as active; the % refers to the signal ratio;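 further: cells stimulated with agonist L165041 at 300 nM final during compound exposure; series mostly up to about 62 µM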). Summed up: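 Here, a reporter line (HEK293H, beta-lactamase under a UAS) measures PPARd signaling. Compounds are tested against agonist L165041 at 300 nM final concentration over 17 h at 37 C, with fluorescence read after substrate.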

Experiment [13] in a line: qHTS assay to identify small molecule agonists of the farnesoid-X-receptor (FXR) signaling pathway - cell viability counter screen (AID 743218). Further: nearly all actives have a fitted effect of over 45% in size. Further: potency means the concentration at half of the fitted maximal effect. Summed up:
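Quantitative HTS counter screen measuring ATP-based viability via CellTiter-Glo luminescence in HEK 293T cells carrying a UAS-driven beta-lactamase reporter, after 16 h compound exposure at 37 C.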

Experiment [14] can be described thus: qHTS assay to identify small molecule antagonists of the farnesoid-X-receptor (FXR) signaling pathway - cell viability counter screen (AID 743221; active means well fitted cell-killing curve with a large enough effect in the repeat runs, not every such curve was filed as active; further: nearly all actives have a fitted effect of over 50% in size; further: potency means the concentration at half of the fitted maximal effect). Put shortly:
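In GeneBLAzer FXR-UAS-bla HEK 293T cells stimulated with 50 uM chenodeoxycholic acid (final), compounds acted for 16 h at 37 C. Viability was assessed afterwards by CellTiter-Glo luminescence.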

Experiment [15] addresses Vitamin D3 receptor (Homo sapiens) (UniProt P11473). In words: qHTS assay to identify small molecule agonists of the vitamin D receptor (VDR) signaling pathway (AID 743222; calls by dose curve). Summed up:
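Tox21 cell reporter format: VDR-bla line, 16 h compound exposure in 5% CO2 at 37C, then fluorescence intensity after 2 h with LiveBLAzer B/G FRET substrate.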

Experiment [16] has the same target. In words: qHTS assay to identify small molecule antagonists of the vitamin D receptor (VDR) signaling pathway (AID 743223; active means well fitted inhibition curve with a large enough effect in the signal ratio in the repeat runs, not every such curve was filed as active; the % refers to the signal ratio). Put shortly:
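Agonist 1alpha,25-dihydroxyvitamin D3 (3 nM in well) was added with each compound to VDR-bla cells preincubated 4 h. Cells stood 16 h at 37C, then FRET substrate 2 h at room temperature; fluorescence intensity recorded.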

Experiment [17] has as its target Aryl hydrocarbon receptor (Homo sapiens) (UniProt P35869). Description: qHTS assay to identify small molecule that activate the aryl hydrocarbon receptor (AhR) signaling pathway (AID 743085).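 Further: HG2L7.5c1 human HepG2 liver cells with stably integrated DRE-driven firefly reporter; series mostly up to about 70 µM; nearly all actives have a fitted effect of over 15% in size.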 Summed up: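 24 h compound exposure, 37C, HepG2-derived HG2L7.5c1 cells with DRE-responsive luciferase. Readouts: fluorescence viability, then luminescence at room temperature after 30 min.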

The target in experiment [18] is Bile acid receptor (Homo sapiens) (UniProt Q96RI1). In words: qHTS assay to identify small molecule antagonists of the farnesoid-X-receptor (FXR) signaling pathway (AID 743217; active means well fitted inhibition curve with a large enough effect in the signal ratio in the repeat runs, not every such curve was filed as active; the % refers to the signal ratio; further: potency means the concentration at half of the fitted maximal effect). Summed up: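 Test compounds are pin-transferred onto FXR-bla HEK 293T cells, then chenodeoxycholic acid is added at 50 uM final. After 16 h at 37 °C, LiveBLAzer B/G substrate is applied for 2 h at room temperature and fluorescence read.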

Experiment [19] shares this target. Description: qHTS assay to identify small molecule agonists of the farnesoid-X-receptor (FXR) signaling pathway (AID 743220; active means well fitted activation curve with a large enough effect in the signal ratio in the repeat runs, not every such curve was filed as active; the % refers to the signal ratio). Summed up: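 FXR-UAS-bla HEK 293T cells carrying a UAS-driven beta-lactamase reporter were plated for 5 h at 37C/5% CO2, then exposed to DMSO-dissolved Tox21 10K compounds for 16 h at 37C. A LiveBLAzer B/G FRET substrate was loaded for 2 h at room temperature before fluorescence reading.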

Experiment [20] is described as follows: qHTS assay for small molecule activators of the heat shock response signaling pathway - cell viability counter screen (AID 743209). Further: nearly all actives have a fitted effect of over 50% in size. Summed up: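 Compounds dissolved in DMSO were added to overnight-plated HSE-bla HeLa cells and left 5 h at 37 C. Cell viability was quantified by luminescence using CellTiter-Glo.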

Several values for one entry are separate records, joined by “and”; a condition that tells them apart may be missing. Identical values can stand only once. Inconclusive results are not listed. A structure can be active in one record and inactive in another. Activity calls are given as the source filed them. Unless noted, the call rests on the fitted dose curve; in most records, active means well fitted curve in the direction sought with a large enough effect in the repeat runs; inconclusive means weak or mixed curves; inactive means no such curve, though single readings can be large; an effect the other way counts as inactive or inconclusive.

Aryl hydrocarbon receptor (Homo sapiens), sequence (P35869 whole entry, looked up): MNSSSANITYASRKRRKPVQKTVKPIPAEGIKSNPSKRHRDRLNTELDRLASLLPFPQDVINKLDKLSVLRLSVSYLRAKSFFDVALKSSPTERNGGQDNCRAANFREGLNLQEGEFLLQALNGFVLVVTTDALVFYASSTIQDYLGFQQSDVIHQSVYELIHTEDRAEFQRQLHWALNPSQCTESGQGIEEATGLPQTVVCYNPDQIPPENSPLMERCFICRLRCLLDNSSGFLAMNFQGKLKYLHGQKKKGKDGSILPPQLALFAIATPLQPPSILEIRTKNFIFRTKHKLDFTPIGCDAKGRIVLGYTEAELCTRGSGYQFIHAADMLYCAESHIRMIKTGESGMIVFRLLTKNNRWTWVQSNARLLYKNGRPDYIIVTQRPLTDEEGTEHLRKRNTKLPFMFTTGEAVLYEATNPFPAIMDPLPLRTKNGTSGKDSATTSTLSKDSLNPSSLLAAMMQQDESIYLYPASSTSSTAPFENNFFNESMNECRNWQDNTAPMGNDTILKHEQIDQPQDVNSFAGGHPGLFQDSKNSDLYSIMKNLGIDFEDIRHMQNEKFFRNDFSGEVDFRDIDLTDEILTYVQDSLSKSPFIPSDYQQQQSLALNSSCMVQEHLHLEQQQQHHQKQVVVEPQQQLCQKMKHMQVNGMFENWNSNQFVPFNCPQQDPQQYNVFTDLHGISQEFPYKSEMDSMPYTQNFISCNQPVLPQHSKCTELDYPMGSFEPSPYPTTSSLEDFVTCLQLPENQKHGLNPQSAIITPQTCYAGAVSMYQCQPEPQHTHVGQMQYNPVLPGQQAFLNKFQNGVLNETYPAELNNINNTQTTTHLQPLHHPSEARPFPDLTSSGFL
Vitamin D3 receptor (Homo sapiens), sequence (P11473 whole entry, looked up): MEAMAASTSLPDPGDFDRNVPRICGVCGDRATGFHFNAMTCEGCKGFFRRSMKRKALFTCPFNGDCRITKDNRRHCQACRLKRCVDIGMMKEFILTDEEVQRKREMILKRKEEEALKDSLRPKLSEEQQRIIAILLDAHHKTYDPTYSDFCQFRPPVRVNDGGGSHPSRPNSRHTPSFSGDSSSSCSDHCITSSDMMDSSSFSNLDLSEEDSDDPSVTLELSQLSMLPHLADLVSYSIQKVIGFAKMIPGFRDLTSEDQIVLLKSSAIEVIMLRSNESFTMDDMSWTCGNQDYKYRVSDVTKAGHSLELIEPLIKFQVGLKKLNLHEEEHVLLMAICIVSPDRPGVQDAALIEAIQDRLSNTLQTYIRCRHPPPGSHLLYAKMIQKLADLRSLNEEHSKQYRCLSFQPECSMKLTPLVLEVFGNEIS
Bile acid receptor (Homo sapiens), sequence (Q96RI1 whole entry, looked up): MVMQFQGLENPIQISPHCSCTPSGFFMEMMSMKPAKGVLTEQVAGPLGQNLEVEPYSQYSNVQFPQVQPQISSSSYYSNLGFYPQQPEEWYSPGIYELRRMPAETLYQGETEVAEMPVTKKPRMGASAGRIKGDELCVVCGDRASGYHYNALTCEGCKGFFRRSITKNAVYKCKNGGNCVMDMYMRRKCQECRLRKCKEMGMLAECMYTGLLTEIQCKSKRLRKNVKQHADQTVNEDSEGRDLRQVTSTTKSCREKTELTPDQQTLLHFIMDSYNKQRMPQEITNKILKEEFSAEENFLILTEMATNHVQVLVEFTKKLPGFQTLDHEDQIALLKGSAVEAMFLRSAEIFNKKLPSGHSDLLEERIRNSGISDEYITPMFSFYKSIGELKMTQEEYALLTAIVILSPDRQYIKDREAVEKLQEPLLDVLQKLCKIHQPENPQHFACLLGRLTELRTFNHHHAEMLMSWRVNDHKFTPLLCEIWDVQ
Peroxisome proliferator-activated receptor gamma (Homo sapiens), sequence (P37231 whole entry, looked up): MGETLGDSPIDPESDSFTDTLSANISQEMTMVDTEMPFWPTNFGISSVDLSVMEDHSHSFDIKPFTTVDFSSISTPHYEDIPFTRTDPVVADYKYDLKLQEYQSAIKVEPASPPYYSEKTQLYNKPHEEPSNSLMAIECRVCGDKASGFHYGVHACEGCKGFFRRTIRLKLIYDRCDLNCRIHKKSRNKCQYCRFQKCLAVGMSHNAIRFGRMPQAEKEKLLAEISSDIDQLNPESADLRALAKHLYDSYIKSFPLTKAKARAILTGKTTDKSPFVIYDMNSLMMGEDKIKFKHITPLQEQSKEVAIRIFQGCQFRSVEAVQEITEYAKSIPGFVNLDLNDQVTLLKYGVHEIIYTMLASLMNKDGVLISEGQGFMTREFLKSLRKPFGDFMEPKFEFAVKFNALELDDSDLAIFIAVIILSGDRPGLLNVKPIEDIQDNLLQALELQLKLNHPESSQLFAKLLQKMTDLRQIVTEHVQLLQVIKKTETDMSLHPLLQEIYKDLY
Peroxisome proliferator-activated receptor delta (Homo sapiens), sequence (Q03181 whole entry, looked up): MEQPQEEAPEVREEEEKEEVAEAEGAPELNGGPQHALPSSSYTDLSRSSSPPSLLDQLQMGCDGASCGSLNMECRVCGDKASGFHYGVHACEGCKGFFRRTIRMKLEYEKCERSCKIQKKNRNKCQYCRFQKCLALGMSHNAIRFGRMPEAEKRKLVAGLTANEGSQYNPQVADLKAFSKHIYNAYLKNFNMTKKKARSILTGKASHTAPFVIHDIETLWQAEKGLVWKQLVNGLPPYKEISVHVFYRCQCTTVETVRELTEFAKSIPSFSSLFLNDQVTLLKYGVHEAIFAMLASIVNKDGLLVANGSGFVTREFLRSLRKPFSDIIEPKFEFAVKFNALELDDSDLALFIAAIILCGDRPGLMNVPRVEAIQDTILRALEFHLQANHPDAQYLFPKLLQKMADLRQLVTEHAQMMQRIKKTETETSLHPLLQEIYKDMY

In the case of `Cc1ccc(N)c([N+](=O)[O-])c1`, the Potency entry in experiment [1], in experiment [2], in experiment [4], in experiment [5], in [6] and in [7] was “inactive” in each case. For the same molecule, the Potency entry in experiment [9], in [11], in experiment [13] and in [14] was “inactive” in each case. For the same molecule, the call in experiment [3], in experiment [8], in experiment [10], in experiment [12], in [15] and in [16] was inactive.
For `C=CC(=O)OCCCC`, the Potency result in [1], in experiment [17], in experiment [2], in experiment [6], in experiment [7] and in experiment [9] was “inactive” throughout. Further, the Potency entry in experiment [11], in experiment [18], in experiment [13] and in experiment [14] was “inactive” throughout. The molecule was classed as inactive in experiment [8], in [10], in experiment [12], in experiment [19], in [15] and in experiment [16].
With `Cc1ccc(C(C)(C)C)c(O)c1`, the Potency result in experiment [17], in experiment [2], in experiment [4], in experiment [6], in experiment [7] and in experiment [20] was “inactive” throughout. Besides, the Potency entry in experiment [9], in experiment [11], in [18], in [13] and in [14] was “inactive” each time. For the same molecule, the outcome in [3], in [8], in [19], in [15] and in experiment [16] was inactive.
In the case of `O=[Se](O)O`, the Potency entry in experiment [1], in [5], in experiment [6], in experiment [7], in experiment [9] and in experiment [11] was “inactive” throughout. Moreover, the Potency entry in experiment [13] and in [14] was “inactive” in each case. The Potency in [2] was 27.3 µM (active) and inactive. In addition, the result in [8], in experiment [10] and in experiment [12] was inactive.
For the molecule `Oc1ccc(C(c2ccc(O)cc2)C(Cl)(Cl)Cl)cc1`, the Potency result in [17], in experiment [2], in [20] and in [14] was “inactive” in each case. For the same molecule, the Potency was 6.92 µM (active) in experiment [4], 68.6 µM (active) in [7], 54.9 µM (active) in experiment [9] and 38.9 µM (active) in experiment [11]. Also, the molecule was called inactive in experiment [8] and in experiment [15].
In the case of `O=C(CCCN1CCC(O)(c2ccc(Cl)cc2)CC1)c1ccc(F)cc1`, the Potency result in [1], in [17], in experiment [2], in experiment [5] and in [18] was “inactive” throughout. In addition, the Potency is 54.5 µM (active) and inactive in [7]; 30.9 µM (active) and 21.1 µM (active) in experiment [11]; 30.9 µM (active) and inactive in experiment [13]. The call in [19] was inactive.
Consider `C=CCOC(=O)C(=C)C`, for which the Potency entry in [2], in experiment [5], in experiment [6], in [7], in experiment [9] and in experiment [11] was “inactive” throughout. In addition, the Potency result in [13] and in experiment [14] was “inactive” in each case. Also, the molecule was classed as inactive in [8], in [10], in experiment [12], in experiment [15] and in experiment [16].
For `C[C@]12CC[C@@H]3c4ccc(O)cc4CC[C@H]3[C@@H]1CC[C@@H]2O`, the Potency entry in [1], in experiment [17], in experiment [2], in experiment [5], in experiment [7] and in experiment [9] was “inactive” each time. In addition, the Potency result in experiment [11], in [13] and in experiment [14] was “inactive” in each case. The outcome in [8], in experiment [10], in experiment [12], in [15] and in experiment [16] was inactive.
For `CN(C)CCCN1c2ccccc2Sc2ccc(Cl)cc21`, the Potency was 68.6 µM (active) in experiment [1]; 30.6 µM (active) in [2]; 24.3 µM (active) and 29.8 µM (active) in [7]; 11 µM (active) and 23.7 µM (active) in experiment [9]; 13.8 µM (active) and 18.8 µM (active) in [11]; 49 µM (active) and 26.6 µM (active) in experiment [18]. In addition, the Potency in [13] is 21.9 µM (active) and 26.6 µM (active); in experiment [14], 43.6 µM (active) and 26.6 µM (active). Also, the Potency result in experiment [17] and in experiment [20] was “inactive” each time. Besides, the molecule was called inactive in experiment [19].
On to `OCCNCCO`, for which the Potency entry in experiment [1], in [17], in experiment [2], in experiment [5], in experiment [6] and in [7] was “inactive” throughout. For the same molecule, the Potency entry in experiment [20], in [9], in experiment [11], in [13] and in experiment [14] was “inactive” throughout. For the same molecule, the outcome in experiment [8], in [10], in [12], in experiment [15] and in experiment [16] was inactive.
On to `CCCCCC=O`, for which the Potency result in experiment [17], in [2], in [6], in experiment [7], in [9] and in experiment [11] was “inactive” each time. The Potency entry in experiment [18], in experiment [13] and in experiment [14] was “inactive” each time. Further, the call in experiment [3], in [8], in experiment [10], in [19], in experiment [15] and in experiment [16] was inactive.
With `CC/C(=C(/CC)c1ccc(O)cc1)c1ccc(O)cc1`, the Potency entry in experiment [1] is “inactive and 68 µM (active)”; in experiment [9] it was 61.6 µM (active); in [11] it was 34.4 µM (active); in experiment [18] it was 16.8 µM (active). The Potency result in [2] and in [14] was “inactive” throughout. The outcome in [19], in [15] and in [16] was inactive.
With `CC/C=C\C/C=C\C/C=C\CCCCCCCC(=O)O`, the Potency result in experiment [1], in [17], in [2], in [5], in experiment [7] and in [20] was “inactive” each time. Also, the Potency entry in experiment [9], in experiment [18], in experiment [13] and in [14] was “inactive” in each case. Also, the Potency result is “inactive and 34.4 µM (active)” in experiment [6]; “inactive and 34.7 µM (active)” in [11]. Besides, the result in [8], in experiment [10], in experiment [19], in experiment [15] and in [16] was inactive.
